In the library only some 3.7% were active in any assay of this set; here they are far more common.
tim23-1 inh: growth inhibitors of tim23-1 mutant yeast; S. cerevisiae tim23-1 growth, BacTiter-Glo luminescence, 24 h; actives 1.3% (n = 330,000); inhibition, % at 20 µM;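 active means growth inhibition of the mutant yeast at or above 50%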;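 further: temperature-sensitive mutant grown at 25 °C; plate controls were DMSO-treated mutant yeast for no effect and medium wells lacking yeast for full effect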
TIM10 inh: inhibits growth of TIM10 yeast strain | S. cerevisiae TIM10 strain growth, BacTiter-Glo luminescence, 24 h | inhibition, % at 10 µM | actives 1.4% (n = 330,000);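 active means inhibition of 40% or more at the single tested concentration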;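 further: wild-type TIM10 isogenic control strain grown at permissive 25 °C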
tim10-1 inh: tim10-1 yeast growth inhibition; actives 2.2% (n = 330,000); inhibition, % at 20 µM; AID 463190; S. cerevisiae tim10-1 ts strain growth, BacTiter-Glo, 24 h;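 active means inhibition of at least 40%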;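 further: mutant grown at 25 °C; 0% = DMSO wells with yeast and 100% = wells holding no yeast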
V-ATPase pHluor: alters yeast V-ATPase proton transport; actives 0.37% (n = 350,000); S. cerevisiae, pHLuorin cytosolic pH fluorescence; response, % at 10 µM; AID 504577; in the data active means response mostly above about 7.3%, no sharp cut-off; inactive means mostly below about 5.4%; further: actives read high
PfHsp90 yeast 2: growth inhibition of yeast expressing Plasmodium Hsp90 | S. cerevisiae expressing PfHsp90, BacTiter-Glo ATP, 48 h; yeast lacking PDR1 and PDR3 efflux regulators | inhibition, % at 9.4 µM | actives 0.32% (n = 310,000);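 active means every replicate shows inhibition above about 80%, whatever the replicate mean, limit read from the data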;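 further: 0% = DMSO neutral controls and 100% = 20 µM radicicol positive controls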
tim10-1 conf: tim10-1 yeast growth inhibition, confirmed. shares compounds with tim10-1 inh. S. cerevisiae tim10-1 ts strain growth, BacTiter-Glo, 24 h. inhibition, % at 20 µM. actives 56% (n = 7,400). AID 463213;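 active means inhibition of yeast growth at or above a set limit in either of two repeat tests at 20 µM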;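 further: tim10-1 mutant grown at permissive 25 °C to find synthetic lethal compounds; 0% = DMSO yeast wells and 100% = medium wells without yeast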
TIM10 conf: confirmation of TIM10 yeast growth inhibitors; actives 63% (n = 4,600); inhibition, % at 10 µM; AID 463215; shares compounds with TIM10 inh; S. cerevisiae tim10 strain growth, BacTiter-Glo luminescence, 24 h;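 active means inhibition of yeast growth at or above a set limit in either of two replicates at 10 µM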;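 further: this counterscreen used the strain with wild-type TIM10; 0% = yeast with DMSO and 100% = medium wells lacking yeast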
Active calls of the source: *; / = no result given.

SMILES	tim23-1 inh	TIM10 inh	tim10-1 inh	V-ATPase pHluor	PfHsp90 yeast 2	tim10-1 conf	TIM10 conf
CC1CCN(c2nc3nonc3nc2Nc2ccc(F)cc2)CC1	35	45*	41*	3	-22	44*	26
CCC(C)N(CC(=O)Nc1cccc(C)c1C)C(=O)CCl (configuration not stated)	45	54*	53*	-3	-9	47*	46*
CC1=CC(C)[C@H](/C=N/n2c(=O)[nH]c3c([nH]c4ccc(C)cc43)c2=O)C(C)C1 (some centres not stated)	3	-18	16	-3	/	/	/
Cc1[nH]c2ccc(C(=O)N3CCN(c4ccc(F)cc4)CC3)cc2c1C	48	23	54*	-1	-13	24	/
CCn1c(-c2ccccc2)c(C(=O)CC#N)c2ccccc21	32	25	42*	6	-33	30*	/
CN1CCN(/N=C/c2c3ccccc3c(Cl)c3ccccc23)CC1	39	47*	47*	-1	/	52*	46*
COc1ccc(Nc2nc(-c3sc(N)nc3C)cs2)cc1	16	7	14	6	-5	/	/
CCN(CC(=O)NCc1ccc(F)cc1)C(=O)/C=C/c1ccco1	3	-5	9	1	-3	/	/
COc1ccc(/C=N/n2c(N)nc3ccccc32)cc1OC	-1	-4	-7	1	3	/	/
CCCOC(=O)/C(=C\c1ccc([N+](=O)[O-])o1)NC(=O)c1ccccc1	42	54*	56*	2	12	47*	-8
Cc1cc(C)cc(NC(=O)CN2CCC(NC(=O)c3ccccc3F)CC2)c1	-4	5	0	0	-1	/	/
CC(C)c1ccc(/C=C(\c2nc3ccccc3[nH]2)S(=O)(=O)c2ccccc2)cc1	45	46*	54*	-7	-9	47*	37*
CC12CC3CC(C)(C1)CC(C(=O)NC1=NCCS1)(C3)C2	41	49*	46*	1	3	28	35*
Cc1cc2nc(-c3ccc(=O)[nH]c3)n(Cc3ccccc3)c2cc1C	26	1	23	-3	-27	/	/
O=C(C1CCC1)N1CCc2cc(S(=O)(=O)N3CCN(c4ccccn4)CC3)ccc21	-11	56*	69*	-1	0	69*	-25
COc1ccc(NC(=O)COc2ccc(/C=C/c3cc[n+](C)cc3)cc2OC)cc1	-21	-10	0	-2	4	/	/
CC(=O)c1cccc(NC(=O)C2C(c3ccccc3)C2(Cl)Cl)c1 (configuration not stated)	23	41*	45*	-3	5	21	23
CN(C)c1ccc(P(=O)(OCc2ccccc2)C(O)c2ccc(Br)cc2)cc1 (configuration not stated)	16	28	25	1	-7	/	/
COc1ccc(NC(=O)c2cccc3ccccc23)cc1	2	2	-6	1	-15	/	/
CCC(=O)Nc1ccc2c(c1)nc1n2CCSC1	14	-2	20	-2	-6	/	/
Cc1cc(N/N=C/c2ccccc2O)nc(-c2ccccc2O)n1	32	41*	50*	-1	-45	32*	4
c1ccc(-c2c(-c3ccccc3)n(Cc3ccco3)c3ncnc(NCCCn4ccnc4)c23)cc1	-31	45*	40*	-2	104*	38*	11
CCN1CCCC(OC(=O)c2cc(-c3ccccc3Cl)nc3ccccc23)C1 (configuration not stated)	12	49*	48*	-4	-4	33*	37*
S=C(NCCCc1ccccc1)Nc1ccccc1Cl	30	52*	49*	-1	17	38*	41*
CCOC(=O)N1CCN(S(=O)(=O)c2ccc3c(c2)CCN3C(=O)C2CCC2)CC1	-46	47*	56*	0	13	53*	-20
SMILES	tim23-1 inh	TIM10 inh	tim10-1 inh	V-ATPase pHluor	PfHsp90 yeast 2	tim10-1 conf	TIM10 conf
CN(C)S(=O)(=O)N1CCN(CC(O)COc2ccc3cc(Br)ccc3c2)CC1 (configuration not stated)	36	40	37	-1	3	/	/
CC1CCCC(C)N1/N=C/c1cc(Br)cc(Br)c1O (configuration not stated)	39	30	34	1	9	/	/
O=S(=O)(CCN(CCS(=O)(=O)C(F)(F)F)CC1CCCO1)C(F)(F)F (configuration not stated)	35	45*	50*	/	-15	41*	26
O=C(CSc1ccc(Br)cc1)Nc1cccc(S(=O)(=O)N2CCOCC2)c1	24	9	5	2	/	/	/
OCCN1CCN(C2Cc3cc(Cl)ccc3Sc3ccc(Cl)cc32)CC1 (configuration not stated) (tested in a mixture with another compound)	20	43*	48*	0	-21	35*	1
Cc1ccc(NC(=O)Cn2c(=O)c3cccn3c3ccccc32)cc1	-5	-18	-5	3	-11	/	/
CCN(CC(=O)NCc1ccccn1)S(=O)(=O)c1cc(Cl)ccc1Cl	1	6	18	-2	-17	/	/
COc1ccc(/C=C/C(=O)c2ccc3c(c2)OCCO3)cc1[N+](=O)[O-]	21	44*	43*	3	21	28	40*
CC(c1nnnn1C(C)(C)C)N(Cc1cccnc1)Cc1ccccc1Cl (configuration not stated)	31	42*	50*	-2	2	34*	32*
CN(C)S(=O)(=O)Oc1cccc(C(=O)Nc2cccc(Cl)c2)c1	46	77*	55*	2	/	46*	72*
C=CC[C@@H](CC(=O)OC(C)(C)C)C(=O)OC[C@@H]1CCCN1C(=O)[C@H](CC=C)CC(=O)NCCO	17	14	6	-2	-7	/	/
CC(=O)c1ccc(OCCn2c(SCC(=O)O)nc3ccccc32)cc1	-4	3	-11	5	-7	/	/
N#Cc1ccc(C(=O)NCC2CCCCC2)cc1	5	-8	9	-3	8	/	/
COc1ccccc1NC(=O)CSc1ccc2nnc(CCNC(=O)c3ccccc3)n2n1	14	9	22	-3	24	/	/
COCCN(C(=S)Nc1ccc(OC)cc1)C(C)c1cccs1 (configuration not stated)	36	22	41*	-1	-26	25	/
O=C(/C=C/c1ccccc1)Nc1ncn[nH]1	41	53*	49*	3	23	56*	48*
Cn1ccnc1C1CCCCN1C(=O)c1cc(COc2ccc(F)cc2F)on1 (configuration not stated)	9	-31	5	-5	-7	/	/
O=C(COc1ccc(Cl)cc1Cl)NNC(=S)NCc1ccco1	28	50*	46*	-4	-14	37*	40*
Cc1cc(C)cc(NC(=O)c2ccc([N+](=O)[O-])o2)c1	-24	83*	49*	3	-58	34*	82*
